Experimental data as given in PubChem BioAssay.
Entries with a potency or affinity are not part of this list. The source made the active and inactive calls. The limit is not given here; nearly all actives have IC50 up to about 0.98 µM.

biological target: Calcium-dependent protein kinase 1 (Plasmodium falciparum (isolate 3D7)) (UniProt P62344); experiment: PfCDPK1 kinase inhibitors, biochemical, TCAMS library (AID 1159585); settings: recombinant PfCDPK1, Kinase-Glo ATP depletion luminescence;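 also: inhibitors leave more ATP so luminescence rises with inhibition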
Sequence (P62344 whole entry, looked up): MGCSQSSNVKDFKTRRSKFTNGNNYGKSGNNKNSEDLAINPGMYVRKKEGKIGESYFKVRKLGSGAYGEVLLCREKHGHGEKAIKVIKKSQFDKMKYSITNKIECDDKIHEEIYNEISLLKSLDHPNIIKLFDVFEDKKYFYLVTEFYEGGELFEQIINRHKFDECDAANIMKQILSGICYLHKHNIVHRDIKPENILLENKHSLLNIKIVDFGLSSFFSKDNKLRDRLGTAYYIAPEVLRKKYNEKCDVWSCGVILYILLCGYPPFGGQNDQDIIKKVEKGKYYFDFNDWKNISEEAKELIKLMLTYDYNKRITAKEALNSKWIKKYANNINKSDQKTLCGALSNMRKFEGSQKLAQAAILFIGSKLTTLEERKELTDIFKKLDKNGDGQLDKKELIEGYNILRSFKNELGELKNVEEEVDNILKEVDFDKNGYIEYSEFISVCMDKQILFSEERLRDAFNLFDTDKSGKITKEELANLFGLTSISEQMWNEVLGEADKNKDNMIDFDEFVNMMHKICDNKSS

outcome, inactive:
FC(F)(F)c1ccc2nc(-c3ccc(-c4ccc(CNCC5CCCO5)cc4)cc3)[nH]c2c1 (stereo not given)
COc1ccc2c(NN=Cc3cccc([N+](=O)[O-])c3)ccnc2c1
CC(C)(C)c1ccc2nccc(Nc3cccc(O)c3)c2c1
COc1ccccc1-c1sccc1C(=O)NC1(c2cc(Cl)cc(Cl)c2)CCCC1
COc1ccc(-n2ccnc2)cc1CNC1CCN(CC2Cn3c(=O)ccc4ccc(F)c2c43)CC1 (stereo not given)
COc1ccc(-c2nc(NC(=O)CSc3ccc([N+](=O)[O-])cc3)sc2C)cc1
Cc1cc(NN=Cc2ccc(F)cc2)c2cc(C(F)(F)F)ccc2n1
NC1=NC2(CCCCC2)N(OCC2CCCCC2)C(N)=N1
Cc1[nH]c(C)c(-c2ccc(OCc3cc(F)cc(F)c3)nc2)c(=O)c1Cl
O=C(Nc1cccc(CN2CCCN(CCc3ccccc3)CC2)c1)c1cc2ccccc2s1
O=C1NC(c2ccccc2)C2(CCN(CC(O)COc3cccc4ncccc34)CC2)O1 (stereo not given)
O=C(Nc1cccc(CN2CCN(Cc3cccc(O)c3)CC2)c1)c1cc2ccccc2s1
O=S(=O)(Nc1ccc(-c2ccc(CN3CCCC3)cc2)cc1)c1cccc2cccnc12
CCCC(C)n1ccc2c3c(N)nc(N)nc3ccc21 (stereo not given)
CC(CN(C)C)C(=O)Nc1cccc(-c2ccc(-c3nc4ccccc4[nH]3)cc2)c1 (stereo not given)
O=C(NCCCCN1CCC(c2ccc(-c3ccco3)cc2)CC1)c1ccc(NC(=O)c2ccc(Cl)cc2)cc1
CCc1ccc(NC(=O)c2ccc(CN3CCCN(CCC(C)C)CC3)cc2)cc1
O=C(Nc1ccc(C(F)(F)F)cc1)Nc1cccc([N+](=O)[O-])c1
CC(C)(C)c1ccc(CN(C[C@@H](O)CNS(=O)(=O)c2cc(Cl)cc(Cl)c2)C(C)(C)C)cc1
CCCCCN1CCCC(CNS(=O)(=O)c2ccc(C(=O)Nc3ccc(C(F)(F)F)cc3)cc2)C1 (stereo not given)
CC(C)(C)N1CCC(N(Cc2ccc(-c3ccc(C(F)(F)F)cc3)cc2)C(=O)Cn2c(CCc3cccc(F)c3F)cc(=O)c3cccnc32)CC1
CS(=O)(=O)NCCCNCc1ccc(-c2cccc(-c3nc4ccc(F)cc4[nH]3)c2)cc1
OC[C@H]1CCCN1CC#Cc1cc2c(Nc3ccc(OCc4cccc(F)c4)c(Cl)c3)ncnc2s1
Nc1ccc(-c2nc3ccc(-c4ccc5nc(-c6ccc(N)cc6)[nH]c5c4)cc3[nH]2)cc1
Cc1cccc2[nH]c(-c3ccc(-c4cccc(C(=O)NCCc5cn(C)cn5)c4)s3)nc12
